ATXN2 expr inh = Primary qHTS for Inhibitors of ATXN expression; hit rate 0.72% among 360,000; Potency, µM (series often up to 57 µM), for the others: at the highest dose activity change, negative = inhibition, actives largely listed as inhibitors; HEK-293 ATXN2-luciferase reporter, luminescence, 24 h; AID 1745845, 2022; further: on the % scale 0 is the no-effect control and ±100 the full control effect; nearly all actives have a fitted effect of over 55% in size
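qHTS (up to 57 uM final) was run with 24 h compound exposure of reporter cells at 37 °C. Each well was multiplexed: SteadyGlo luminescence measured ATXN2-luciferase expression after a fluorogenic Gly-Phe-AFC viability readout (25 uM final).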
KB-V1 MDR tox = qHTS assay for MDR1-selective chemotherapeutics: Primary screen using the drug-selected MDR subline cells KB-V1; Potency, µM (series often up to 46.1 µM), most hits filed as cytotoxic; AID 1347076, 2019; hit rate 3.4% among 400,000; KB-V1 MDR cells viability, CellTiter-Glo, 72 h; further: on the % scale 0 is the no-effect control and ±100 the full control effect; nearly all actives have a fitted effect of over 60% in size
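Readout: CellTiter-Glo luminescence, 10 min after addition. Cells: KB-V1 MDR subline, 72 h at 37 degrees C with compound. Analysis: corrected, normalized data fitted to concentration-effect curves.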
ATXN viability = Viability Counterscreen for Primary qHTS for Inhibitors of ATXN expression. S2 cells (HEK-293 line with an ATXN2-luciferase reporter) viability, CellTiter-Fluor protease fluorescence, 24 h. Potency, µM (top dose mostly 56.7 µM), hits mostly cytotoxic. hit rate 0.49% among 400,000; further: nearly all actives have a fitted effect of over 40% in size
HT1080 IDH1KD tx = qHTS for induction of synthetic lethality in tumor cells producing 2HG: qHTS for the HT-1080-IDH1KD cell line | HT-1080 IDH1 knockdown viability, ATP luminescence, 48 h | Potency, µM (top dose mostly 46.1 µM), inactives show top-dose activity, negative = toxicity, most hits filed as cytotoxic | hit rate 2% among 360,000 | AID 686971, 2013;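 further: 0% = DMSO wells and -100% = cell-free medium wells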
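Luminescent ATP read-out (CellTiter-Glo, 10 min at room temperature) after 48 h compound exposure at 37 °C gave viability of IDH1-knockdown HT-1080 cells. Activity was normalised to DMSO and cell-free wells, then fitted as concentration-response curves.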
KB-3-1 tox = qHTS assay for MDR1-selective chemotherapeutics: Primary screen using the parental adenocarcinoma cell KB-3-1; Potency, µM (series often up to 46.1 µM), most hits filed as cytotoxic; KB-3-1 viability, CellTiter-Glo ATP luminescence, 72 h; hit rate 1.4% among 400,000; further: on the % scale 0 is the no-effect control and ±100 the full control effect; nearly all actives have a fitted effect of over 60% in size
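Using CellTiter-Glo luminescence, growth of non-resistant KB-3-1 adenocarcinoma cells is assessed 72 h after pin-tool compound addition at 37 °C. Normalized responses across the concentration series yield fitted curves.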
HT1080-NT tox = qHTS for induction of synthetic lethality in tumor cells producing 2HG: qHTS for the HT-1080-NT fibrosarcoma cell line; HT-1080-NT fibrosarcoma viability, CellTiter-Glo ATP luminescence, 48 h; Potency, µM (doses to about 46.1 µM), inactives show at the top dose activity, negative = less viability, hits mostly cytotoxic; hit rate 1.6% among 360,000;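 further: NT is the 2HG producing partner of a matched IDH1 knockdown line; 0% = DMSO-treated cells and -100% = media-only wells without cells; nearly all actives have a fitted effect of over 55% in size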
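HT-1080-NT; 750 cells/well; 5% FBS RPMI; 48 h compound, 37 degrees C; CellTiter-Glo luminescence; curve fitting and curve-class assignment.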
Active calls of the source: *; i = inactive; ? = inconclusive; · = no result given; ! = not confirmed by another sample; [ ] = another dose, or the depositor's remark. A selection: hits, their analogues and other compounds. The true share with any hit is near 6.2%. The call rests on the fitted dose curve; in most records, active means well fitted curve in the direction sought with a large enough effect; inconclusive means small, poorly fitted or top-dose-only effect, or another doubt; inactive means no such curve, though single readings can be large; an effect the other way counts as inactive or inconclusive. Potency means the concentration at half of the fitted maximal effect.

SMILES	ATXN2 expr inh	KB-V1 MDR tox	ATXN viability	HT1080 IDH1KD tx	KB-3-1 tox	HT1080-NT tox
O=C(Nc1cccc(S(=O)(=O)N2CCCCC2)c1)c1ccc(OCC2CCCO2)cc1 (centres undefined)	-11%	8.2µM*	·	-11%	i	-12%
CC(NC(=O)c1ccco1)c1nnc2n1CCN(Cc1ccc(N3CCCC3)cc1)CC2 (centres undefined)	·	·	i	·	·	·
Cc1cn2c(=O)c(S(=O)(=O)NC(C)c3ccccc3)c(C)nc2s1 (centres undefined)	·	i	·	·	i	·
Cc1[nH]c2ccccc2c1/C=C/c1c(C)[nH]c2ccccc12	·	i	·	·	?	·
CC(C)NCCCC1(C(N)=O)c2ccccc2-c2ccccc21	3%	·	i	·	·	·
CC(=O)/C(=N/Nc1ccccc1)Sc1nnc(CCc2ccccc2)n1-c1ccccc1	-22%[11.3 µM]	23µM*	i	-3%	i	-4%
COc1ccc(C(=O)C2CCCN(Cc3cnc(N4CCCC4)s3)C2)cc1OC (centres undefined)	·	i	i	-11%	i	-18%
COCC(=O)Nc1cc(C(=O)N2CC3(C)CC2CC(C)(C)C3)c2c(c1)nc(-c1ccncc1)n2C (centres undefined)	·	·	i	·	·	·
O=[N+]([O-])c1ccc(-c2ccc(S(=O)(=O)NCCN3CCCC3)cc2)cc1	?	i	?	?	i	18µM*
CC(C)(C)C1CCc2c(sc(NC(=O)c3cc(-c4ccc(F)cc4)on3)c2C#N)C1 (centres undefined)	8%	i	i	·	i	·
Cc1ccc(S(=O)(=O)N2CCc3cc(C(=O)NCCc4ccccc4)ccc32)cc1	2%	i	i	·	i	·
COc1cccc(-c2cc(=O)c3cc(NC(=O)c4ccc(N(C)C)cc4)ccc3[nH]2)c1	-32%	i	?	0.73µM*	i	1.3µM*
Clc1ccc(OCCn2cnc3ccccc32)cc1	24%	i	i	-14%	i	-14%
CN(C)S(=O)(=O)c1ccc(Cl)c(C(=O)Nc2ccccc2[N+](=O)[O-])c1	0%	16µM*	i	-5%	i	-2%
COc1ccc(-c2nnc(SCc3cc(C)cc(C)c3)o2)cc1	3%	21µM*	?	14%	i	22%
CCOC(=O)C1CCN(CC(=O)c2c(C)[nH]c3cc(C)ccc23)CC1	-16%	i	i	-4%	i	-1%
c1ccc(CCNc2ncnc3scc(C4COc5ccccc5O4)c23)cc1 (centres undefined)	-27%	13µM*	i	-30%	?	-26%
COc1ccc(-c2noc(CSc3nnc(-c4ccncc4)n3-c3cccc(C)c3)n2)cc1OC	-26%	i	?	·	i	·
COc1ccc2c(c1)CC(NC(=O)Nc1ccc(Br)c(C)c1)CO2 (centres undefined)	·	i	·	·	i	·
CC[C@]12CCCN3CCc4c(n(c5ccccc45)[C@@](O)(C(=O)OC)C1)[C@@H]32	4%	i	i	-7%	i	-2%
Cc1cccc(NC(=O)Cn2c(=O)ccc3cc(S(=O)(=O)N4CCCC4)ccc32)c1C	4%	i	i	·	i	·
CS(=O)(=O)N1CCc2cc(S(=O)(=O)NCc3ccccc3Cl)ccc21	3%	i	i	·	i	·
CC(C)CCOc1ccc(Cn2c(=O)oc3ccccc32)cc1	-3%	?	i	·	i	·
O=c1oc2ccccc2c(N2CCN(c3ccccc3F)CC2)c1CN1CCCC1	-21%	i	i	·	i	·
CCOC(=O)c1sc(NC(=O)c2ccncc2)c(C#N)c1C	-1%	2.6µM*	?	-1%	4.1µM*	?
SMILES	ATXN2 expr inh	KB-V1 MDR tox	ATXN viability	HT1080 IDH1KD tx	KB-3-1 tox	HT1080-NT tox
CCN(CC)S(=O)(=O)c1cc(C(=O)Nc2ccncc2)ccc1Cl	-22%	16µM*	i	-22%	21µM*	0%
CC(C)C(Cl)=NOC(=O)Nc1ccc(F)cc1	?	i	21µM*	16µM*	i	-8%
c1ccc(-c2nc(NCc3ccco3)c3ccccc3n2)nc1	?	?	?	?	5.8µM*	-23%
COc1cccc(C2=NOC(C(=O)N3CCN(Cc4ccccc4)CC3)C2)c1OC (centres undefined)	-4%	5.8µM*	i	1%	i	0%
C=CCNCCOCCOc1ccccc1-c1ccccc1	·	i	i	-9%	i	-11%
CCOCCCn1c(SCC(=O)Nc2ccccc2OC)nc2c(oc3ccccc32)c1=O	-24%	i	?	·	i	·
COc1ccccc1-n1c(SCC(=O)NCc2ccc3c(c2)OCO3)nc2cc([N+](=O)[O-])ccc21	-13%	i	i	-15%	i	-23%
COc1ccc(C2CCCCCN2C(=O)C2CCN(S(=O)(=O)c3cccc(C(C)=O)c3)CC2)cc1 (centres undefined)	-4%	18µM*	i	-3%	i	-6%
Cc1cc(C(=O)CSc2nnnn2-c2ccc(O)cc2)c(C)n1Cc1ccc2c(c1)OCO2	-6%	15µM*	i	-5%	?	-1%
CC(C)OC(=O)Nc1ccc2c(c1)N(C(=O)N1CCN(C)CC1)c1ccccc1CC2	-15%	?	i	23µM*	?	23µM*
CCS(=O)(=O)NCC(c1ccco1)N1CCN(c2ccccc2)CC1 (centres undefined)	6%	23µM*	i	-1%	i	0%
Cc1c(C(=O)C(=O)N2c3ccccc3CC2C)c2ccccc2n1C (centres undefined)	?	21µM*	i	?	23µM*	?
Clc1cccc(/C=N/Nc2nnc(Cl)c3ccccc23)c1	-11%	i	i	-11%	i	?
Nc1cccc(-c2nc3ccc(C(=O)c4ccccc4)cc3[nH]2)c1	·	3.7µM*	?	10µM*	6.5µM*	13µM*
O=S1(=O)CCOC[C@H](CC2CCCCC2)N1Cc1cccc(C(F)(F)F)c1	-26%	13µM*!	i	0%	?	-16%
COc1ccc(/C=N/NC(=O)c2csc(-n3nc(C)cc3C(F)(F)F)n2)cc1	?	i	?	1%	7.3µM*	-8%
Cc1ccc(-c2csc(NC(=O)CSc3nc4ccccc4c(=O)n3CCCN(C)C)n2)cc1	?	?	?	23µM*	?	?
O=C(NNc1ccccc1)C(CCO)C(=O)NNc1ccccc1	-29%	i	i	6.5µM*	i	7.3µM*

Compound activity from PubChem.
